In assay [1] the target is Transcription factor E2F1 (Homo sapiens) (UniProt Q01094). In words: ATG_E2F_CIS: Attagene CIS-FACTORIAL HepG2 Assay for human E2F Transcription Factor 1 (AID 2282935). The conditions noted are these: HepG2 Attagene cis-reporter, E2F reporter RNA transcripts; actives raise or lower the signal. In short, it runs like this:
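First, HepG2 cells were transfected with reporter transcription units. Next, they were dosed for 24 h. Then RNA was isolated, converted to cDNA, PCR-amplified, FAM-labeled, HpaI-digested and analyzed by capillary electrophoresis.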

Assay [2] in a line: ATG_E_Box_CIS: Attagene CIS-FACTORIAL HepG2 Assay for human Enhancer Box (E-box) (AID 2282936). The conditions noted are these: HepG2 E-box cis-reporter transcription, actives raise or lower the signal. In short, it runs like this: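 Endogenous transcription factor activity was sensed in human HepG2 liver cells through transfected cis-promoter reporter units. After 24 h of dosing, total RNA was reverse-transcribed and reporter cDNA resolved by capillary electrophoresis.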

Assay [3] in a line: ATG_M_61_CIS: Attagene CIS-FACTORIAL HepG2 Assay for M61 Transcription Factor (Internal Marker) (AID 2282937). As to conditions: HepG2 Attagene CIS-FACTORIAL M61 internal marker reporter; actives raise or lower the signal. In short, it runs like this:
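Readout is reporter mRNA by RT-PCR, fluorescent primer extension and capillary electrophoresis, with gain or loss fitted relative to DMSO. Transfected HepG2 cells carrying endogenous-TF-driven cis reporters were exposed to chemicals for 24 hours.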

A short description of assay [4]: ATG_EGR_CIS: Attagene CIS-FACTORIAL HepG2 Assay for human Early Growth Response 1 (EGR1) (AID 2282938). The conditions noted are these: HepG2 Attagene CIS-FACTORIAL EGR reporter mRNA; actives raise or lower the signal. In short, it runs like this:
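After 24 h compound exposure, RNA from reporter-transfected HepG2 cells was reverse-transcribed, PCR-amplified, fluorescently labelled and resolved by capillary electrophoresis. EGR1 reporter transcript changes, up or down, were fitted against DMSO, reflecting endogenous transcription-factor activity.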

The nature of assay [5]: ATG_M_19_CIS: Attagene CIS-FACTORIAL HepG2 Assay for M19 Transcription Factor (Internal Marker) (AID 2282939). As to conditions: HepG2 Attagene CIS-FACTORIAL M19 internal marker reporter; actives raise or lower the signal. In short, it runs like this: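 Readout: fluorescent reporter-transcript fragments by capillary electrophoresis after RT-PCR. Human HepG2 liver cells carried transfected MRTU constructs reporting endogenous transcription-factor activity; exposure 24 h. Gain or loss of signal fitted relative to DMSO.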

Assay [6] is described as follows: ATG_ERE_CIS: Attagene CIS-FACTORIAL HepG2 Assay for Estrogen Response Element (ERE) (AID 2282940). As to conditions: HepG2 ERE cis-reporter, Attagene RNA transcript; actives raise or lower the signal. In short, it runs like this: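 Readout: reporter mRNA induction by RT-PCR, FAM-labelled primer extension, HpaI digestion and capillary electrophoresis, 24 h after dosing transfected HepG2 cells. Endogenous transcription factors act on cis-element-regulated reporters. Gain or loss fitted against DMSO.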

Assay [7] can be described thus: ATG_Ets_CIS: Attagene CIS-FACTORIAL HepG2 Assay for human Erythroblast Transformation Specific (ETS) (AID 2282941). As to conditions: HepG2 ETS cis-reporter transcription, actives raise or lower the signal. In short, it runs like this: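 Multiplexed reporter transcript profiling: HepG2, 24 h treatment, total RNA to cDNA, PCR, 6-FAM labelling, HpaI cut, capillary electrophoresis. Gain- or loss-of-signal fitted against DMSO.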

Assay [8] has as its target Hepatocyte nuclear factor 3-beta (Homo sapiens) (UniProt Q9Y261). The assay can be described thus: ATG_FoxA2_CIS: Attagene CIS-FACTORIAL HepG2 Assay for human Forkhead box A2 (FOXA2) (AID 2282942). The conditions noted are these: HepG2 cis-reporter transcription factor activity, 24 h; actives raise or lower the signal. In short, it runs like this:
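Endogenous transcription factor activity is captured via cis-element-driven reporter transcripts in transfected HepG2. Total RNA taken at 24 h post-dosing; labelled RT-PCR products resolved by capillary electrophoresis. Gain or loss fitted versus DMSO.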

Assay [9] can be described thus: ATG_FoxO_CIS: Attagene CIS-FACTORIAL HepG2 Assay for human Forkhead box O (FoxO) (AID 2282943). The conditions noted are these: HepG2 Attagene cis-reporter, FoxO element, mRNA; actives raise or lower the signal. In short, it runs like this:
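HepG2 cells transiently transfected with cis-promoter-driven multiple reporter transcription units; 24 h after chemical dosing, reporter mRNA quantified by RT-PCR, fluorescent primer extension, HpaI digestion and capillary electrophoresis. Bidirectional fitting versus DMSO baseline.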

Assay [10] can be described thus: ATG_GATA_CIS: Attagene CIS-FACTORIAL HepG2 Assay for human GATA Binding Protein (AID 2282944). The conditions noted are these: HepG2 GATA cis-element reporter, Attagene multiplex mRNA; actives raise or lower the signal. In short, it runs like this: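 Read-out: fluorescent reporter mRNA fragments resolved by capillary electrophoresis after RT-PCR. Human liver HepG2 cells carried transiently transfected cis-regulated reporter constructs; chemicals incubated 24 h; gain or loss of signal fitted relative to DMSO.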

A short description of assay [11]: ATG_GLI_CIS: Attagene CIS-FACTORIAL HepG2 Assay for human Zinc Finger Protein GLI1 (AID 2282945). As to conditions: HepG2, Attagene cis-factorial reporter mRNA, GLI element; actives raise or lower the signal. In short, it runs like this:
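HepG2 cells transiently transfected with cis-promoter multiplexed reporter units report endogenous transcription factor activity. After 24 h chemical exposure, reporter mRNA was quantified by RT-PCR, 6-FAM labelling, HpaI digestion and capillary electrophoresis, with bidirectional fitting against DMSO.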

The target in assay [12] is Bile acid receptor (Homo sapiens) (UniProt Q96RI1). In words: ATG_IR1_CIS: Attagene CIS-FACTORIAL HepG2 Assay for human Nuclear Receptor Subfamily 1 Group H Member 4 (NR1H4), IR1 submotif (AID 2282946). The conditions noted are these: IR1 reporter transcription, actives raise or lower the signal. In short, it runs like this: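 Readout: reporter transcript levels by RT-PCR with fluorescent capillary electrophoresis, from HepG2 cells transiently transfected with multiplexed cis-regulated reporters and dosed 24 h. Gain- or loss-of-signal fitted versus DMSO negative control.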
Bile acid receptor (Homo sapiens), sequence (Q96RI1 whole entry, looked up): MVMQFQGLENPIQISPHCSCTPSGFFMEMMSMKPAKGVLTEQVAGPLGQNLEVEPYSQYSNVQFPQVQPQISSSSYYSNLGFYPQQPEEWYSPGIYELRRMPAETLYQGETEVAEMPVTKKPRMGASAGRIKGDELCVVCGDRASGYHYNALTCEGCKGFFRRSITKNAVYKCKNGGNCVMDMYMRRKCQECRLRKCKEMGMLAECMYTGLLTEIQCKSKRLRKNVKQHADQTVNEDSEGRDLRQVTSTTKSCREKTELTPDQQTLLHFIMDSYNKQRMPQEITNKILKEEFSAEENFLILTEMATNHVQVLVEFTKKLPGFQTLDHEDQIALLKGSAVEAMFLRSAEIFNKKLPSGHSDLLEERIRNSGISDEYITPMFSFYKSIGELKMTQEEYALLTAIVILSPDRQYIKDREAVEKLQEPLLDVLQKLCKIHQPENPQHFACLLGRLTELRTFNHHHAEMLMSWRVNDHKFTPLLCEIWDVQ

Assay [13] can be described thus: ATG_GRE_CIS: Attagene CIS-FACTORIAL HepG2 Assay for human Glucocorticoid Response Elements (GRE) (AID 2282947). As to conditions: HepG2 GRE cis-reporter, Attagene multiplex mRNA; actives raise or lower the signal. In short, it runs like this:
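Cells (HepG2) bearing transfected cis-promoter reporter transcription units were treated with chemical for 24 hours. Reporter mRNA was measured via RT-PCR with capillary electrophoresis, and activity was fitted in both directions relative to DMSO.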

The nature of assay [14]: ATG_ISRE_CIS: Attagene CIS-FACTORIAL HepG2 Assay for human Interferon Regulatory Factor 1 (IRF1) binding to an Interferon-Stimulated Response Element (ISRE) (AID 2282948). The conditions noted are these: HepG2 ISRE cis-reporter (Attagene), mRNA transcription readout; actives raise or lower the signal. In short, it runs like this:
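Signal reflects induction or loss of ISRE-linked reporter mRNA in transiently transfected HepG2 cells after a 24 h treatment, detected by fluorescent RT-PCR fragments on capillary electrophoresis and normalised to DMSO.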

Assay [15] is described as follows: ATG_M_06_CIS: Attagene CIS-FACTORIAL HepG2 Assay for M06 Transcription Factor (Internal Marker) (AID 2282950). As to conditions: HepG2 Attagene CIS-FACTORIAL M06 internal marker reporter; actives raise or lower the signal. In short, it runs like this: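 Terse: HepG2, transient MRTU transfection (FuGene 6), 24 h dosing; total RNA, oligo(dT) RT, PCR, FAM label, HpaI cut, capillary electrophoresis; bidirectional fit vs DMSO baseline; background-control endpoint.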

Assay [16] deals with Hypoxia-inducible factor 1-alpha (Homo sapiens) (UniProt Q16665). In words: ATG_HIF1a_CIS: Attagene CIS-FACTORIAL HepG2 Assay for human Hypoxia Inducible Factor 1 (HIF1A) (AID 2282951). As to conditions: HepG2 Attagene cis-factorial HIF1a reporter transcription; actives raise or lower the signal. In short, it runs like this: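 Activity is fitted in both directions relative to DMSO. Reporter transcripts are read by RT-PCR, fluorescent primer extension and capillary electrophoresis after 24 h chemical treatment. The cells are HepG2 carrying transiently transfected cis-element-driven reporter units responding to endogenous factors.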
Hypoxia-inducible factor 1-alpha (Homo sapiens), sequence (Q16665 whole entry, looked up): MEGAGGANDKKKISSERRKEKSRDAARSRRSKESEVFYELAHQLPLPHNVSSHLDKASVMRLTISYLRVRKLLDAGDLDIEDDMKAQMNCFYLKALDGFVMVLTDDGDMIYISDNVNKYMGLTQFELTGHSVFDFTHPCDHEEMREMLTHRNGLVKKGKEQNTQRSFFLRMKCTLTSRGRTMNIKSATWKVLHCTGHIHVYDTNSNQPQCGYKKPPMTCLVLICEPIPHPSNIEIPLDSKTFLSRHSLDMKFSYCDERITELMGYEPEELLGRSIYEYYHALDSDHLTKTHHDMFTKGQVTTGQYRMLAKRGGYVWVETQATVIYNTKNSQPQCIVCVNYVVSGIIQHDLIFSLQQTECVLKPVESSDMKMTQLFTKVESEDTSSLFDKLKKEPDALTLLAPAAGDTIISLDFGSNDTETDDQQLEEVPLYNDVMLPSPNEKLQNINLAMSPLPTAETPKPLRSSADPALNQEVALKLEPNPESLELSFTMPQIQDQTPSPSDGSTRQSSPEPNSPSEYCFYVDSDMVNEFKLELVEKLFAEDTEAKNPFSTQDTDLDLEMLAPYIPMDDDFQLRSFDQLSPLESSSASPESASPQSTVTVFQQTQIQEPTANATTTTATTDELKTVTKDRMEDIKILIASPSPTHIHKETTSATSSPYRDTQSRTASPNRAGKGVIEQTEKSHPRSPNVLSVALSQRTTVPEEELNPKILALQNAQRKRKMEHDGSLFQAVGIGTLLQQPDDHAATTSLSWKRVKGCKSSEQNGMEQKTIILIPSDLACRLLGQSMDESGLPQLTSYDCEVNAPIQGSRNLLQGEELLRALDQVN

Assay [17] concerns the target Hepatocyte nuclear factor 6 (Homo sapiens) (UniProt Q9UBC0). The assay can be described thus: ATG_HNF6_CIS: Attagene CIS-FACTORIAL HepG2 Assay for human Hepatocyte Nuclear Factor 6 (HNF6) (AID 2282952). As to conditions: HepG2 Attagene cis-factorial HNF6 reporter transcription; actives raise or lower the signal. In short, it runs like this: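 Activity values derive from bidirectional fitting against DMSO of reporter mRNA levels, measured by capillary electrophoresis of labelled RT-PCR products from HepG2 cells exposed 24 h.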

Assay [18] can be described thus: ATG_MRE_CIS: Attagene CIS-FACTORIAL HepG2 Assay for human Metal Responsive Element (MRE) (AID 2282954). As to conditions: HepG2 MRE cis-reporter transcription, Attagene multiplex; actives raise or lower the signal. In short, it runs like this:
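Cells were transfected with cis-promoter reporter transcription units, then dosed for 24 h. RNA was reverse-transcribed, amplified, fluorescently labelled and resolved by capillary electrophoresis, and activity was fitted in both directions relative to DMSO.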

Assay [19] has as its target Heat shock factor protein 1 (Homo sapiens) (UniProt Q00613). In words: ATG_HSE_CIS: Attagene CIS-FACTORIAL HepG2 Assay for human Heat Shock Transcription Factor 1 (HSE) (AID 2282953). The conditions noted are these: HepG2 HSE cis-reporter, Attagene RNA transcription; actives raise or lower the signal. In short, it runs like this:
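Read-out: fluorescence of reporter-specific RT-PCR fragments separated by capillary electrophoresis. HepG2 carrying transfected cis-element reporter units; 24 h dosing; activity fitted in both directions relative to DMSO baseline.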

Our source for the outcome and AC50 values is PubChem BioAssay (EPA / NIEHS).

Activity calls are given as the source filed them. How the source made its calls: active means hit-call score of the fitted dose curve at least 0.9, where 1 is the maximum; inactive means score below 0.9.

Hepatocyte nuclear factor 3-beta (Homo sapiens), sequence (Q9Y261 whole entry, looked up): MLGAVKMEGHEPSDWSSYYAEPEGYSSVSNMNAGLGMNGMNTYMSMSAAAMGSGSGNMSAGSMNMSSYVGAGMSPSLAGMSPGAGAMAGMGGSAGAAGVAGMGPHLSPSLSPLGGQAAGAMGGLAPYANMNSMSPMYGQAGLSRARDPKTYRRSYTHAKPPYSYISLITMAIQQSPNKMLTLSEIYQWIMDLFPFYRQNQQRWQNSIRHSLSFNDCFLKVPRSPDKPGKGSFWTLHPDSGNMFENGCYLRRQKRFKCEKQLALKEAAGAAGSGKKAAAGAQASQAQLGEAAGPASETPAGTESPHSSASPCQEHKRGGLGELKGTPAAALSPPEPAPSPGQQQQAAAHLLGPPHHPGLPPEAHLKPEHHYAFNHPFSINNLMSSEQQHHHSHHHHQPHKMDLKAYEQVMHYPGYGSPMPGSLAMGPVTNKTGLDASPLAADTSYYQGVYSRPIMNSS
Hepatocyte nuclear factor 6 (Homo sapiens), sequence (Q9UBC0 whole entry, looked up): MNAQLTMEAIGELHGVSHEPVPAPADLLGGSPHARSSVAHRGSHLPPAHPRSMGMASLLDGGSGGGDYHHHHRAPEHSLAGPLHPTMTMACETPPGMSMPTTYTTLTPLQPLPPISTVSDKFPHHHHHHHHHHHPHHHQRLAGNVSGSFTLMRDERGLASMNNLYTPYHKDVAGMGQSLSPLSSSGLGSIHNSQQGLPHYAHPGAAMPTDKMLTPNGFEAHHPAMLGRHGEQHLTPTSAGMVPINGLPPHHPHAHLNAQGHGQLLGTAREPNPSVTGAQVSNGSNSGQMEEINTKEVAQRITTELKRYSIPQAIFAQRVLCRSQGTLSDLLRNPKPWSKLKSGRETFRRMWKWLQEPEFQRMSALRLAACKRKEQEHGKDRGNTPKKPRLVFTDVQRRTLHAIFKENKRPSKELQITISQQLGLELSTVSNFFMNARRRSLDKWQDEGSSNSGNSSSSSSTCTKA
Transcription factor E2F1 (Homo sapiens), sequence (Q01094 whole entry, looked up): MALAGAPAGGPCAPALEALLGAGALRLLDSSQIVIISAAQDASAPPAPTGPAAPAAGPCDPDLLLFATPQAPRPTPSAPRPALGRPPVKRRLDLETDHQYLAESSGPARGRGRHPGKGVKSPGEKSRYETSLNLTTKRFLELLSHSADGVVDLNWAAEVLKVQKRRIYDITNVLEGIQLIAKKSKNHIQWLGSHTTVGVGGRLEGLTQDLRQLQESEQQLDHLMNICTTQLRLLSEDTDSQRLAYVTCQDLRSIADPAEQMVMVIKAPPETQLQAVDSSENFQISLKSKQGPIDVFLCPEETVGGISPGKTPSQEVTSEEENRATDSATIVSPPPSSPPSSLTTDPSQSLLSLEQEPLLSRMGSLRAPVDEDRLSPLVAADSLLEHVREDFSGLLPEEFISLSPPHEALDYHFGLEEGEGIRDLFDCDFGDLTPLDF
Heat shock factor protein 1 (Homo sapiens), sequence (Q00613 whole entry, looked up, the tested form may be a part): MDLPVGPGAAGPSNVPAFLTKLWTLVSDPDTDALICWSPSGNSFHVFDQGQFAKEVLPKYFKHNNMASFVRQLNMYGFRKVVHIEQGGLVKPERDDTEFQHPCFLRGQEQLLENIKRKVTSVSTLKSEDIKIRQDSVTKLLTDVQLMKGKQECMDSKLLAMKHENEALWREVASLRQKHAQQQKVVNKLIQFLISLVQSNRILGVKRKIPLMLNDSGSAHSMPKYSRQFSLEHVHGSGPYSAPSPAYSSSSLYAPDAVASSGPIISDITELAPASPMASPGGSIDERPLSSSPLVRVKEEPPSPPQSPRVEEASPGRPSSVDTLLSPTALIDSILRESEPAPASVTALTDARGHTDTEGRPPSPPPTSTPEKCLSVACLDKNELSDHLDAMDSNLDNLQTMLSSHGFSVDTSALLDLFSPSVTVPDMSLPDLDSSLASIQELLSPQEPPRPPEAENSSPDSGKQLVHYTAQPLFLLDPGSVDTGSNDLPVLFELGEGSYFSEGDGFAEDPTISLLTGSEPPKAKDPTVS

Take `O=C(O)C(F)(OC(F)(F)C(F)(F)C(F)(F)F)C(F)(F)F` (centres undefined): the call in assay [1], in [2], in assay [3], in assay [4], in [5] and in [6] was inactive. Moreover, the molecule was classed as inactive in assay [7], in assay [8], in [9], in [10], in [11] and in assay [12]. For the same molecule, the outcome in assay [13], in assay [14], in assay [15], in assay [16], in assay [17] and in assay [18] was inactive.
Take `FC(F)(F)C(F)(C(F)(F)F)C(F)(F)C(F)(F)CC1CO1` (centres undefined): the outcome in assay [1], in [2], in [3], in [4], in assay [5] and in assay [6] was inactive. For the same molecule, the call in assay [7], in [8], in assay [9], in assay [10], in assay [11] and in [12] was inactive. Also, the call in assay [13], in assay [14], in assay [15], in assay [16], in assay [17] and in assay [18] was inactive.
Take `N#C/C=C/c1ccccc1`: the molecule was called inactive in [1], in assay [2], in [3], in assay [4], in [5] and in assay [6]. In addition, the result in [7], in assay [8], in [9], in assay [10], in assay [11] and in assay [12] was inactive. The molecule was called inactive in assay [13], in assay [14], in assay [15], in assay [16], in assay [17] and in assay [19]. In addition, the outcome in [18] was inactive.
A word on the AC50: it is the midpoint of the concentration-response curve, whichever way the signal moves. Turning to `C=CC(=O)OCC(F)(F)C(F)F`, the molecule was classed as inactive in assay [1], in assay [2], in assay [3], in assay [4], in assay [5] and in [6]. The outcome in assay [7], in assay [8], in assay [9], in [10], in [11] and in assay [12] was inactive. Besides, the outcome in assay [13], in [15], in assay [16], in [17] and in assay [19] was inactive. Further, the AC50 was 150 µM (active) in assay [14] and 117 µM (active) in [18].
